In PubChem BioAssay (EPA / NIEHS):
Calls of active or inactive are those of the source. Rule for the calls: active = hit-call score of the fitted dose curve at least 0.9, where 1 is the maximum; inactive = score below 0.9.

Experiments:
Settings in all cases: mRNA level, 48 h; actives raise or lower the signal
CYP2E1 (gene 1571) = test: LTEA_HepaRG_CYP2E1: Life Technologies and Expression Analysis (LTEA) Assay for CYP2E1 using HepaRG (AID 2283485)
In short: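 Readout is qRT-PCR of CYP2E1 mRNA, normalized to three housekeeping genes and fitted bidirectionally against 0.5% DMSO. HepaRG cells were dosed 48 h at eight concentrations, highest 100 uM with half-log dilutions.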

CYP4A11 (gene 1579) = test: LTEA_HepaRG_CYP4A11: Life Technologies and Expression Analysis (LTEA) Assay for CYP4A11 using HepaRG (AID 2283486)
In short: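 Readout is CYP4A11 transcript level by qRT-PCR, normalized to three housekeeping genes and fitted bidirectionally against 0.5% DMSO. Human HepaRG cells were treated 48 h, in duplicate, with an 8-point half-log series topping at 100 uM.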

[1] = read-out: Cytochrome P450 3A4 (Homo sapiens) (UniProt P08684); test: LTEA_HepaRG_CYP3A4: Life Technologies and Expression Analysis (LTEA) Assay for CYP3A4 using HepaRG (AID 2283487)
In short: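 CYP3A4 transcript measured by TaqMan qRT-PCR and normalized to three housekeeping genes after 48 h chemical exposure of human HepaRG cells. Top concentration 100 uM, half-log steps, 0.5% DMSO vehicle; gain or loss fitted against DMSO baseline.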

[2] = read-out: DNA damage-inducible transcript 3 (DDIT3), DDIT3 (gene 1649); test: LTEA_HepaRG_DDIT3: Life Technologies and Expression Analysis (LTEA) Assay for DNA damage-inducible transcript 3 (DDIT3) using HepaRG (AID 2283488)
In short: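 Cells are human HepaRG liver cells treated for 48 h with eight half-log concentrations up to 100 uM in 0.5% DMSO. Transcript levels come from qRT-PCR normalized to three housekeeping genes, with activity fitted in both directions relative to vehicle.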

[3] = read-out: Pro-epidermal growth factor (Homo sapiens) (UniProt P01133); test: LTEA_HepaRG_EGF: Life Technologies and Expression Analysis (LTEA) Assay for Epidermal growth factor (EGF) using HepaRG (AID 2283489)
In short: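 EGF transcript measured by Fluidigm TaqMan qRT-PCR with three housekeeping genes for normalization, 48 h after dosing HepaRG cultures in duplicate (top 100 uM, half-log steps, 0.5% DMSO vehicle). Gain or loss relative to DMSO fitted.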

[4] = read-out: Early growth response protein 1 (EGR1) transcription factor, EGR1 (gene 1958); test: LTEA_HepaRG_EGR1: Life Technologies and Expression Analysis (LTEA) Assay for Early growth response protein 1 (EGR1) transcription factor using HepaRG (AID 2283490)
In short: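 EGR1 transcript levels quantified by qRT-PCR (Fluidigm arrays) against three housekeeping genes after 48 h chemical exposure of HepaRG cells. Eight-point half-log series topping at 100 uM, 0.5% DMSO vehicle, analyzed for gain or loss.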

[5] = read-out: Ezrin (EZR), EZR (gene 7430); test: LTEA_HepaRG_EZR: Life Technologies and Expression Analysis (LTEA) Assay for Ezrin (EZR) using HepaRG (AID 2283491)
In short: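 HepaRG, 48 h chemical exposure, 8-pt half-log series from 100 uM, 0.5% DMSO vehicle, duplicates. Read-out: EZR mRNA by TaqMan qRT-PCR (Fluidigm array), housekeeping-normalized; bidirectional curve fit vs DMSO baseline.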

[6] = read-out: Cytochrome P450 3A7 (Homo sapiens) (UniProt P24462); test: LTEA_HepaRG_CYP3A7: Life Technologies and Expression Analysis (LTEA) Assay for CYP3A7 using HepaRG (AID 2283492)
In short: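 CYP3A7 transcript measured by qRT-PCR (ACTB, GAPDH, POLR2A normalization) after 48 h chemical exposure of HepaRG cells in duplicate. Eight half-log concentrations, maximum 100 uM, 0.5% DMSO vehicle; bidirectional curve fitting against DMSO baseline.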

CYP3A5 (gene 1577) = test: LTEA_HepaRG_CYP3A5: Life Technologies and Expression Analysis (LTEA) Assay for CYP3A5 using HepaRG (AID 2283493)
In short: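 Human HepaRG hepatic cells receive 48 h chemical treatment at eight concentrations (half-log steps from 100 uM) in 0.5% DMSO. Expression of CYP3A5 is quantified by Fluidigm qRT-PCR and normalized to three reference genes.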

[7] = read-out: Fatty Acid-Binding Protein 1 (FABP1), FABP1 (gene 2168); test: LTEA_HepaRG_FABP1: Life Technologies and Expression Analysis (LTEA) Assay for Fatty Acid-Binding Protein 1 (FABP1) using HepaRG (AID 2283494)
In short: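 FABP1 expression by TaqMan qRT-PCR, normalised to three housekeeping genes, in HepaRG cells after 48 h chemical treatment. Eight-point half-log series topping at 100 uM in 0.5% DMSO, duplicates; gain or loss fitted relative to vehicle.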

[8] = read-out: Cytochrome P450 4A22 (Homo sapiens) (UniProt Q5TCH4); test: LTEA_HepaRG_CYP4A22: Life Technologies and Expression Analysis (LTEA) Assay for Cytochrome P450 4A22 (CYP4A22) using HepaRG (AID 2283495)
In short: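 Gene expression measured by qRT-PCR against three housekeeping genes (ACTB, GAPDH, POLR2A), with gain or loss fitted relative to 0.5% DMSO vehicle. HepaRG cultures received 48 h chemical treatment, top concentration 100 uM, half-log steps, duplicate wells.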

[9] = read-out: Cytochrome P450 7A1 (Homo sapiens) (UniProt P22680); test: LTEA_HepaRG_CYP7A1: Life Technologies and Expression Analysis (LTEA) Assay for Cytochrome P450 7A1 (CYP7A1) using HepaRG (AID 2283496)
In short: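 HepaRG, 48 h exposure, 8-pt half-log series from 100 uM, 0.5% DMSO vehicle, duplicates. Readout: TaqMan qRT-PCR mRNA vs three housekeeping genes; bidirectional curve fit against DMSO baseline.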

[10] = read-out: Glutathione S-Transferase (GSTA2), GSTA2 (gene 2939); test: LTEA_HepaRG_GSTA2: Life Technologies and Expression Analysis (LTEA) Assay for Glutathione S-Transferase (GSTA2) using HepaRG (AID 2283497)
In short: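 GSTA2 transcript levels came from Fluidigm TaqMan qRT-PCR normalized to three housekeeping genes, fitted in both directions against DMSO. HepaRG cultures received chemicals for 48 h in serum-free induction medium (0.5% DMSO), 8 half-log concentrations up to 100 uM, duplicate.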

[11] = read-out: Glutamate-cysteine ligase catalytic (GCLC), GCLC (gene 2729); test: LTEA_HepaRG_GCLC: Life Technologies and Expression Analysis (LTEA) Assay for Glutamate-cysteine ligase catalytic (GCLC) using HepaRG (AID 2283498)
In short: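 Expression by TaqMan qRT-PCR, normalized to three housekeeping genes (ACTB, GAPDH, POLR2A), with up- or down-regulation fitted against DMSO. HepaRG cells dosed in duplicate for 48 h with 8 half-log concentrations up to 100 uM, vehicle 0.5% DMSO.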

[12] = read-out: growth arrest and DNA damage 45 (GADD45G), GADD45G (gene 10912); test: LTEA_HepaRG_GADD45G: Life Technologies and Expression Analysis (LTEA) Assay for growth arrest and DNA damage 45 (GADD45G) using HepaRG (AID 2283499)
In short: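 GADD45G transcript level by qRT-PCR (housekeeping-normalized: ACTB, GAPDH, POLR2A) after 48 h chemical treatment of a single HepaRG lot in serum-free induction medium; eight-point half-log series up to 100 uM in 0.5% DMSO, duplicates, up- or down-regulation scored.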

[13] = read-out: Glutathione S-transferase M3 (GSTM3), GSTM3 (gene 2947); test: LTEA_HepaRG_GSTM3: Life Technologies and Expression Analysis (LTEA) Assay for Glutathione S-transferase M3 (GSTM3) using HepaRG (AID 2283501)
In short: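 GSTM3 transcript levels came from Fluidigm TaqMan qRT-PCR normalized to three housekeeping genes, fitted in both directions against DMSO. HepaRG cultures received chemicals for 48 h in serum-free induction medium (0.5% DMSO), 8 half-log concentrations up to 100 uM, duplicate.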

[14] = read-out: Heat shock 70 kDa protein 1 (HSPA1A), gene 3303; test: LTEA_HepaRG_HSPA1A: Life Technologies and Expression Analysis (LTEA) Assay for Heat shock 70 kDa protein 1 (HSPA1A) using HepaRG (AID 2283502)
In short: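 Cells were plated and cultured for 48 h, then switched to serum-free induction medium. Chemicals were added at eight half-log concentrations up to 100 uM for 48 h. RNA was then isolated and HSPA1A measured by qRT-PCR with bidirectional curve fitting against DMSO.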

[15] = read-out: Hypoxia-inducible factor 1-alpha (Homo sapiens) (UniProt Q16665); test: LTEA_HepaRG_HIF1A: Life Technologies and Expression Analysis (LTEA) Assay for Hypoxia-inducible factor 1 (HIF1A) Trancription factor using HepaRG (AID 2283503)
In short: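 HIF1A transcript level read by qRT-PCR (ACTB, GAPDH, POLR2A normalization) after 48 h chemical exposure of HepaRG cultures. Eight half-log concentrations, top 100 uM, 0.5% DMSO vehicle, duplicates; bidirectional curve fit against DMSO baseline.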

[16] = read-out: 3-Hydroxy-3-Methylglutaryl-CoA Synthase 2 (HMGCS2), HMGCS2 (gene 3158); test: LTEA_HepaRG_HMGCS2: Life Technologies and Expression Analysis (LTEA) Assay for 3-Hydroxy-3-Methylglutaryl-CoA Synthase 2 (HMGCS2) using HepaRG (AID 2283504)
In short: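 Readout is HMGCS2 transcript by qRT-PCR, housekeeping-normalised (ACTB/GAPDH/POLR2A) and fitted bidirectionally against 0.5% DMSO. Differentiated HepaRG cells received chemicals 48 h, duplicate wells, eight half-log concentrations topping at 100 uM.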

[17] = read-out: Glutamate-cysteine ligase regulatory (GCLM), GCLM (gene 2730); test: LTEA_HepaRG_GCLM: Life Technologies and Expression Analysis (LTEA) Assay for Glutamate-cysteine ligase regulatory (GCLM) using HepaRG (AID 2283500)
In short: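 Endpoint is GCLM transcript level by qRT-PCR, normalized to three housekeeping genes, after 48 h chemical exposure of human HepaRG cells (0.5% DMSO vehicle, top 100 uM, half-log dilutions). Fitting was bidirectional relative to DMSO.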

Measured: AC50

Sequence of Cytochrome P450 3A4 (Homo sapiens) (P08684 whole entry, looked up): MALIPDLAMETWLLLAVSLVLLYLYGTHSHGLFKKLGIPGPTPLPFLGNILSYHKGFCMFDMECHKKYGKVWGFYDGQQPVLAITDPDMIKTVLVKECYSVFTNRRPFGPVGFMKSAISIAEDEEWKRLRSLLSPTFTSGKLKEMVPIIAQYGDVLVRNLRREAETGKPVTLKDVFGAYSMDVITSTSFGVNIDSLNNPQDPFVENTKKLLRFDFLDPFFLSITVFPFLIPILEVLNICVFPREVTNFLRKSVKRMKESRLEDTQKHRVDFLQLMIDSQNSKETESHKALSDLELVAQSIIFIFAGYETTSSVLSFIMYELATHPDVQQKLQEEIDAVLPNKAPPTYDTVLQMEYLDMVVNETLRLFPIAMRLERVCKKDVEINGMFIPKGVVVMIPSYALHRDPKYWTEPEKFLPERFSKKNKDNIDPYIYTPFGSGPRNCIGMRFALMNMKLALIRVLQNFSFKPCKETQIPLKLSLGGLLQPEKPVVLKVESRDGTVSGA
Sequence of Cytochrome P450 3A7 (Homo sapiens) (P24462 whole entry, looked up): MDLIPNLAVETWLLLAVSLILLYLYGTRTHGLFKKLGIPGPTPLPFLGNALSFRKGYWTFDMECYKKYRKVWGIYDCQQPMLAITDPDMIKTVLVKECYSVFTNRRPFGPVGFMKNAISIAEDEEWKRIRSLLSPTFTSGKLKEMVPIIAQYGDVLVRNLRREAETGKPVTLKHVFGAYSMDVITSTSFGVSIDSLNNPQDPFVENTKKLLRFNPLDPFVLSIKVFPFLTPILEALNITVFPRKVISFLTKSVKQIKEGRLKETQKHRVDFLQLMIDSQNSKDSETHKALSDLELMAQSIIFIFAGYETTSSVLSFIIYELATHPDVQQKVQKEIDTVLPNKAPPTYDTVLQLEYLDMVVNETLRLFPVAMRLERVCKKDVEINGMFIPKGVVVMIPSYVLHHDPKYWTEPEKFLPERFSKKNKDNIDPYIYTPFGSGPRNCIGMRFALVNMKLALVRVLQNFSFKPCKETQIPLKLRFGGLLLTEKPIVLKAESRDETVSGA
Sequence of Hypoxia-inducible factor 1-alpha (Homo sapiens) (Q16665 whole entry, looked up): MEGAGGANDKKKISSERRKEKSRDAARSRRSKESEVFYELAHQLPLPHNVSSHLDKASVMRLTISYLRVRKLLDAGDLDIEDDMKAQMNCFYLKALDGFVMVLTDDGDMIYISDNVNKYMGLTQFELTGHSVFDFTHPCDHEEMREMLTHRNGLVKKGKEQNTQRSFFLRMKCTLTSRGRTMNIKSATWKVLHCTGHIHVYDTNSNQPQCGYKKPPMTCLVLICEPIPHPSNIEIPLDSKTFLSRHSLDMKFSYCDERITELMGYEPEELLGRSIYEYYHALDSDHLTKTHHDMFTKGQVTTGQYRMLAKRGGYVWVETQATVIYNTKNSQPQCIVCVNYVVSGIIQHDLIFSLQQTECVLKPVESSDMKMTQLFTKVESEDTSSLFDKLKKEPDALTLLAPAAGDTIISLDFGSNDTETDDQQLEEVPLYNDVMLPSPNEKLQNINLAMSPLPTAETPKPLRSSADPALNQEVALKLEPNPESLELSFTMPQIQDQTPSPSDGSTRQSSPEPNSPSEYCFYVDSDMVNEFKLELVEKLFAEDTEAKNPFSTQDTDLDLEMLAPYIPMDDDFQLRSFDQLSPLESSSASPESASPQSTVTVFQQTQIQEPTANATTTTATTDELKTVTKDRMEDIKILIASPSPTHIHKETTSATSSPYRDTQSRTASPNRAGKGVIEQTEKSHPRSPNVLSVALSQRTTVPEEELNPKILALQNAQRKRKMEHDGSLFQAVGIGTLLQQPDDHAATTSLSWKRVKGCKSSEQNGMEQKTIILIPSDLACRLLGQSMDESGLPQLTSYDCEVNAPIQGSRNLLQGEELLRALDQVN

CCCCCCCCCC
not listed: [17]
inactive: all other assays above

O=C(NO)C1(NS(=O)(=O)c2ccc(Oc3ccc(F)cc3)cc2)CCOCC1
active: CYP2E1 (gene 1571) 54.4 µM | CYP4A11 (gene 1579) 71 µM | [1] 4.48 µM | [2] 77.8 µM | [7] 50 µM | [8] 68.9 µM | [10] 83.5 µM | [12] 72.6 µM | [16] 83.3 µM
not listed: [13]
inactive: all other assays above

CC(C)c1nnc2ccc(-c3ocnc3-c3cc(F)ccc3F)cn12
inactive: [3] | CYP3A5 (gene 1577) | [11] | [13] | [14] | [15]
active: CYP2E1 (gene 1571) 22.2 µM | CYP4A11 (gene 1579) 33.6 µM | [1] 1.42 µM | [2] 80.1 µM | [4] 12.3 µM | [5] 2.38 µM | [6] 81.6 µM | [7] 52.6 µM | [8] 31.8 µM | [9] 25.2 µM | [10] 80.5 µM | [12] 0.0565 µM | [16] 59.1 µM
